Data: PubChem BioAssay AID1159580 (chemical genetic matrix, 2015)
The campaign covered roughly 5,500 compounds. About 2,000 (36%) were called active. Roughly 18% stayed inconclusive and do not appear here. Rule as the data show it: active = normalized growth mostly below about 0.91 (no sharp cut-off); inconclusive = no clear call, values can overlap the other calls; inactive = mostly above about 0.92. Some of the results follow.

Assay: chemical genetic growth profiling, strain panel (AID 1159580);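 also: tested at 20 µM; growth read once vehicle control cultures reached saturation at 30 °C; 1 = growth at the plate median or of vehicle wells; lower values mean less growth of the strain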
Settings: S. cerevisiae deletion strains, growth OD
[1] = locus YAL040C, strain CLN3, stronger effect = lower value
[2] = locus YCL061C, strain MRC1 (second series), stronger effect = lower value
[3] = locus YDR363W, strain ESC2, stronger effect = lower value
[4] = locus YER002W, strain NOP16, stronger effect = lower value
[5] = locus YGR078C, strain PAC10, stronger effect = lower value
[6] = locus YGR229C, strain SMI1, stronger effect = lower value
[7] = locus YMR307W, strain GAS1, stronger effect = lower value
[8] = locus YNL153C, strain GIM3, stronger effect = lower value
[9] = locus YNL175C, strain NOP13, stronger effect = lower value
[10] = locus YNL197C, strain WHI3, stronger effect = lower value
[11] = locus YNL224C, strain SQS1, stronger effect = lower value
[12] = locus YOR083W, strain WHI5 (second series), stronger effect = lower value
[13] = locus YMR263W, strain SAP30, stronger effect = lower value
[14] = locus YNL128W, strain TEP1, stronger effect = lower value
[15] = locus YNL322C, strain KRE1, stronger effect = lower value
[16] = locus YPL241C, strain CIN2, stronger effect = lower value
[17] = locus YJR075W, strain HOC1, stronger effect = lower value

Measured: normalized growth

NC(=O)C1=CN(C2OC(COP(=O)(O)OP(=O)(O)OC[C@H]3O[C@@H](n4cnc5c(N)ncnc54)C(OP(=O)(O)O)[C@H]3O)C(O)C2O)C=CC1 (stereo partly drawn)
inactive: [1] 0.989 | [2] 0.997 | [3] 0.976 | [4] 0.977 | [5] 0.979 | [6] 1 | [7] 1 | [8] 1.02 | [9] 0.98 | [10] 0.986 | [11] 1 | [12] 0.991

CCCN1CCC[C@H](c2cccc(O)c2)C1
inactive: [1] 1 | [2] 0.999 | [3] 1.03 | [4] 0.988 | [5] 1.01 | [6] 1 | [13] 0.993 | [7] 0.992 | [14] 1.01 | [8] 1.18 | [9] 0.995 | [10] 1.01 | [11] 1 | [15] 1 | [12] 1 | locus YPL055C, strain LGE1, stronger effect = lower value 0.994 | [16] 1.01

CCCN1CCC[C@@H](c2cccc(O)c2)C1
active: [10] 0.446
inactive: [1] 0.98 | [2] 1 | [3] 1.03 | [4] 0.983 | [5] 0.984 | [6] 0.999 | [17] 1 | [13] 1 | [7] 0.996 | [14] 0.999 | [9] 1.01 | [11] 0.993 | [12] 1.01 | [16] 0.999

CCCN1CCC[C@@H](c2cccc(C#N)c2)C1
inactive: locus YAL013W, strain DEP1, stronger effect = lower value 1.01 | [1] 0.986 | [2] 1.01 | locus YDR150W, strain NUM1, stronger effect = lower value 0.994 | [3] 1.04 | [4] 0.989 | [6] 1.04 | [17] 1 | [13] 1.01 | [9] 0.993 | [10] 1.04 | [11] 1.01 | [15] 1 | [12] 0.978
